About 83,000 compounds went through this panel and 20% of them were active in at least one assay; those are over-represented in the sample as a whole.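 How to read the values: 0–100, growth inhibition (40 = 60% inhibited); 0, no net growth; -100 to 0, cell death (-40 = 40% of starting cells died; -100 = all dead).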 Calls of active or inactive are those of the source. The calls were made as follows: active = growth percent below 10; inactive = the rest.
The compounds below were run on OVCAR-5 ovarian (assay: NCI-60 one-dose screen, 48 h (100 = growth as untreated, 0 = no growth, -100 = all killed)). Conditions: 10 µM unless noted.

Question: How did the growth turn out when `O=C(Nc1cccc(F)c1)c1cc(=O)[nH]c2cc(Br)ccc12` was run?
Answer: Its growth is 63.3% (inactive).

Question: Which growth does the source give for `COC(=O)[C@]12CCC(C)(C)C[C@H]1C1=CC[C@@H]3[C@@]4(C)C/C(=C/c5cccnc5)C(=O)C(C)(C)[C@@H]4CC[C@@]3(C)[C@]1(C)CC2` here?
Answer: Its growth is -19.5% [100 µM] (active).

Question: For `N#C/C(C(=O)c1ccccc1)=C1/C(=O)Nc2ccc(Br)cc21`, which growth is on record?
Answer: The growth was 107% (inactive).

Question: How did the growth turn out when `COc1ccc(-c2cc(-c3ccc(Cl)cc3)nc(NCCCCNc3ccnc4cc(Cl)ccc34)n2)cc1` was run?
Answer: The growth was 96.2% (inactive).

Question: With `CCCSc1nc(N)nc2nc[nH]c12` as the compound, how does the growth read?
Answer: Its growth is 108% (inactive).

Question: How did the growth turn out when `CCN(CC)c1ccc2cc(NC(=O)OCCNC(=O)CCNC(=O)[C@H](CC(C)C)NC(=O)C(C)(C)NC(=O)C(C)(C)NC(=O)[C@H](CC(C)C)NC(=O)CCNC(=O)C(C)(C)NC(=O)[C@H](CC(C)C)NC(=O)CCNC(=O)[C@@](C)(CC)NC(=O)[C@H](C)NC(=O)CCNC(=O)C(C)(C)NC(=O)[C@H](C)NC(=O)[C@@H]3CCCN3C(=O)[C@@](C)(CC)NC(=O)[C@H](Cc3ccccc3)NC(=O)C3CCCN3C(=O)C(C)(C)NC(=O)C3CCCN3C(=O)C(C)(C)NC(C)=O)c(=O)oc2c1` (stereo partly drawn) was run?
Answer: The growth was -87.7% (active).

Question: How did the growth turn out when `C=C(C)[C@@H]1CC[C@]2(C(=O)N3CCN(C)CC3)CC[C@]3(C)[C@H](CC[C@@H]4[C@@]5(C)C/C(=C/c6ccncc6)[C@H](O)C(C)(C)[C@@H]5CC[C@]43C)[C@@H]12` was run?
Answer: Its growth is 7.38% [100 µM] (active).

Question: Which growth does the source give for `CC[C@@](C)(NC(=O)[C@H](C)NC(=O)CCNC(=O)C(C)(C)NC(=O)[C@H](C)NC(=O)[C@@H]1CCCN1C(=O)[C@@](C)(CC)NC(=O)[C@H](Cc1ccccc1)NC(=O)C1CCCN1C(=O)C(C)(C)NC(=O)C1CCCN1C(=O)C(C)(C)NC(C)=O)C(=O)NCCC(=O)N[C@@H](CC(C)C)C(=O)NC(C)(C)C(=O)NCCC(=O)N[C@@H](CC(C)C)C(=O)NC(C)(C)C(=O)NC(C)(C)C(=O)N[C@@H](CC(C)C)C(=O)NCCC(=O)NCO` (stereo partly drawn) here?
Answer: The growth was -87.6% (active).
